In the library only some 3.5% were active in any assay of this set; here they are far more common.
GPR151 activ: activators of human GPR151, primary screen, cell-based, PathHunter beta-arrestin, luminescence; G-protein coupled receptor 151 (Homo sapiens), Q8TDV0; PathHunter beta-arrestin GPR151 cells; activation, % at 11.2 µM; 1% of 650,000 active; AID 1508602, 2020; in the data active = activation above about 4.9%;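 also: 0% = median of compound wells and 100% = cells with positive control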
Target sequence (Q8TDV0 whole entry, looked up): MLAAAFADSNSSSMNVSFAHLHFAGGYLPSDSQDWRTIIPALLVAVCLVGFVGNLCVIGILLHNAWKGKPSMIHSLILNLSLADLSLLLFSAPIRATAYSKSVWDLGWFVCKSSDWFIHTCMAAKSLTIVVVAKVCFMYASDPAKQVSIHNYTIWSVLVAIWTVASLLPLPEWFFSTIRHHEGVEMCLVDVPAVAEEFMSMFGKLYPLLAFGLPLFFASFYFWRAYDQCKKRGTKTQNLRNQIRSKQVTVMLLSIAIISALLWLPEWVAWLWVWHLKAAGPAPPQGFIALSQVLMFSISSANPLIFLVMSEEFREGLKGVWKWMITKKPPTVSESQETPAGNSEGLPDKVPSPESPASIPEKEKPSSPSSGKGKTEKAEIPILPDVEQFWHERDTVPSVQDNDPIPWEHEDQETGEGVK
MITF inh: MITF inhibitors, primary screen, biochemical, AlphaScreen, human. Microphthalmia-associated transcription factor (Homo sapiens), O75030. AlphaScreen MITF homodimerization, bead proximity signal. inhibition, % at 2.6 µM. 0.91% of 650,000 active; in the data active = inhibition above about 50%;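 also: 0% = vehicle wells with protein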
FBW7 act: FBW7 E3 ligase activators, primary screen, biochemical, AlphaScreen, human | AlphaScreen FBW7–phospho-cyclin E peptide binding, activator screen | normalized activity (activation), % at 26.1 µM | 0.13% of 650,000 active | AID 1259310, 2017; in the data active = normalized activity above about 1.9%;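 also: purified mutant Fbw7 with reduced substrate affinity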
TEAD-YAP block: TEAD-YAP interaction inhibition, primary screen, TEAD-YAP interaction inhibitor project, luminescence, HEK-TIYL cells; inhibition, % at 9.12 µM; TEAD-Gal4/YAP UAS-luciferase luminescence; AID 1259422, 2018; 1.4% of 640,000 active; in the data active = inhibition above about 32%;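 also: 0% = median of test compound wells and 100% = reference inhibitor wells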
MITF inh conf: MITF inhibitors, retest of hits, confirmation, biochemical, AlphaScreen, triplicate. shares compounds with MITF inh. AlphaScreen MITF homodimerization, biotin/His-MITF beads. inhibition, % at 2.6 µM. 16% of 4,700 active. AID 1259372, 2018;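 active = inhibition above a cutoff derived from the DMSO control wells, cut at about 28% in these data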;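 also: 0% = MITF dimer wells with DMSO only; inhibitors lower the bead chemiluminescence by keeping MITF from dimerizing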
AS interf DR: AlphaScreen optical interference compounds, dose response, counter-screen, biochemical, HTS | shares compounds with MITF inh | IC50, µM | AlphaScreen optical interference counterscreen, cell-free | 6% of 480 active; call rule not given here
AS interf ctr: AlphaScreen optical interference compounds, counter-screen for MITF inhibitor project, biochemical, triplicate. shares compounds with MITF inh. LysRS AlphaScreen counterscreen, signal interference. inhibition, % at 2.6 µM. 7.6% of 4,700 active. AID 1259376, 2018;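 active = inhibition above a cutoff derived from the DMSO control wells, cut at about 30% in these data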
* = called active by the depositor; . = no result shown.

SMILES	GPR151 activ	MITF inh	FBW7 act	TEAD-YAP block	MITF inh conf	AS interf ctr	others
COc1cc([N+](=O)[O-])c(Cl)cc1N=Cc1c(C)[nH]n(-c2ccc(Br)cc2)c1=O	-1	5	0	4	.	.
O=C(c1cccc(Cl)c1)N1CCN(Cc2cccc(F)c2)CC1	0	67*	0	3	-4	6
C=CCNc1nc2nonc2nc1NC1CCCC1	0	-7	0	3	.	.
Cn1c(=O)c2ccccc2n2c(SCC(=O)NC3CCCCC3)nnc12	1	73*	0	4	2	15
Cc1nc2cc(NC(=O)CCSc3ccc(F)cc3)ccc2s1	-1	16	0	-55	.	.
COc1cc(C(=O)O)ccc1OCC(=O)NC(C)c1ccccc1 (centres undefined)	0	23	0	5	.	.
Cc1n[nH]c(C)c1NC(=O)CN1CCCCCC1	1	62*	0	0	11	15
O=C(CN1CCCc2ccccc21)N/N=C/c1ccccc1	1	-5	0	-3	.	.
O=C(c1ccccc1)N1CCN(CC2CC3C=CC2C3)CC1 (centres undefined)	0	24	0	-3	.	.
C=CCc1cc(Cl)ccc1OCCOCCNCCOC	1	56*	0	3	42*	0	AS interf DR=>6.5
C=C(C)CC1(NCc2ccccc2)CCCCC1	-2	-7	0	-3	.	.
FC(F)(F)c1cccc(CN2CCSCC2)c1	1	18	0	3	.	.
OC(COc1ccc(CNC2Cc3ccccc3C2)cc1)CN1CCCCC1 (centres undefined)	0	10	0	3	.	.
NC(=O)C1CCN(C(=O)c2cc(-c3ccco3)nc3ccccc23)CC1	-2	97*	-1	-1	75*	-11	AS interf DR=>6.7
CCOc1ccc2nc(Cl)c(CN(C(=O)c3cnccn3)C3CCCC3)cc2c1	-1	-1	0	-4	.	.
Cc1cc(C(C)(C)C)ccc1OCCN(C)C	2	84*	0	2	25	9
O=C(c1cccnc1)N1CCN(C2CCCC2)CC1	0	64*	0	-2	1	8
Cc1ccccc1C(=O)Nc1c2c(nn1-c1ccc([N+](=O)[O-])cc1)CSC2	1	61*	0	-4	2	9
CC(C)c1ccc(NC(=O)C2CCN(S(=O)(=O)c3cccc4cnccc34)CC2)cc1	3	-5	0	16	.	.
CC(=O)NC(=S)NNC(=O)c1ccccc1O	0	76*	-2	30	39*	100*
CCCN(CCC)S(=O)(=O)c1ccc(C(=O)Nc2nc3ccc(Br)cc3s2)cc1	0	2	-1	-19	.	.
O=C(O)CC(Nc1nc2ncn(Cc3ccccc3)c2c(=O)[nH]1)C(=O)O (centres undefined)	2	-5	0	-3	.	.
N=C1/C(=C/c2cn(Cc3ccc4c(c3)OCO4)c3ccccc23)C(=O)N=C2SC=CN12	2	7	0	12	.	.
O=C(CN1CCN(C/C=C/c2ccccc2)CC1)N1CCCc2ccccc21	0	85*	0	9	5	10
COc1cccc(CN2CCN(C3CCCC(C)C3)CC2)c1OC (centres undefined)	-1	70*	0	7	12	17
NC(=O)/C(=C\c1cccc([N+](=O)[O-])c1)NC(=O)c1ccc(Br)cc1	-1	53*	0	0	32*	-1	AS interf DR=>6.5
C=CCc1cc(OC)ccc1OCCCNCCN	0	8	0	0	.	.
COc1cccc(CN2CCCCC2c2cccnc2)c1OC (centres undefined)	0	73*	0	-6	14	14
C#CCN(CC#C)c1ccc(Cl)cc1	0	-5	0	1	.	.
